# Assay outcomes deposited in PubChem BioAssay by National Center for Advancing Translational Sciences (NCATS).
# Cruzain inh Det = inhibitors of Trypanosoma cruzi cruzain with detergent. Potency, µM, most hits filed as inhibitors. 200,000 tested, 0.43% active. AID 1478. purified cruzain, Z-FR-AMC fluorescence, 0.01% Triton. P25779; further: nearly all actives have a fitted effect of over 40% in size
# Target sequence (P25779 123-467 limits assumed): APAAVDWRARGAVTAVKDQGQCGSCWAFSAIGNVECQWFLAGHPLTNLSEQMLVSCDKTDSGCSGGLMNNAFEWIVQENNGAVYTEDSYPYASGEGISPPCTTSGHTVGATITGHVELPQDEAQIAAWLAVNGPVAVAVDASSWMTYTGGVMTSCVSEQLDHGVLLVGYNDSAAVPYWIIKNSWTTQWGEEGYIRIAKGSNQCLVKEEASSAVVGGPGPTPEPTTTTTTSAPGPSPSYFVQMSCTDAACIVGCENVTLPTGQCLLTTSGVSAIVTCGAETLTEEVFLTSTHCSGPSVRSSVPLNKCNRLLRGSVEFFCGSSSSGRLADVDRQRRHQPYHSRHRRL
#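 15 min RT preincubation of 1.5 nM cruzain with compound, then 2 uM Z-FR-AMC added; kinetic AMC fluorescence, 60 s delta. Triton X-100 0.01%, pH 5.5.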
# Cruzain noTriton = cruzain (T. cruzi) inhibition without detergent. P25779. purified cruzain, Z-FR-AMC fluorescence, no detergent. Potency, µM, most hits filed as inhibitors. 200,000 tested, 2.3% active. AID 1476; further: nearly all actives have a fitted effect of over 40% in size
#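 Detergent-free condition (0.00005% Triton X-100) in acetate buffer pH 5.5 with DTT. 1.5 nM enzyme and compound were pre-mixed 15 min, then 2 uM Z-FR-AMC substrate added; reaction progress from fluorescence change between first and third reads (60 s).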
# A number is an active result; n = inactive; u = inconclusive. Compounds with a hit are over-represented: about 2.6% of the library has one in this group of screens. The call rests on the fitted dose curve; in most records, active means well fitted curve in the direction sought with a large enough effect; inconclusive means small, poorly fitted or top-dose-only effect, or another doubt; inactive means no such curve, though single readings can be large; an effect the other way counts as inactive or inconclusive.
SMILES,Cruzain inh Det,Cruzain noTriton
O=C(CN1C(=O)C2C3CCC(C3)C2C1=O)OCC(=O)c1cccc([N+](=O)[O-])c1 (configuration not stated),n,n
Cc1cccc(NC(=O)/C=C/c2ccc([N+](=O)[O-])s2)c1,n,u
Cc1cccc(OCC(=O)NCCc2nc3ccccc3[nH]2)c1C,4µM,n
N#Cc1cc(C(=O)c2cc(Cl)ccc2O)cn(-c2ccccc2)c1=O,n,n
CCOC(=O)c1[nH]c(C)c(CCC(=O)NCc2ccc(C)cc2)c1C,n,n
COc1cc(/C=N/NC(N)=S)ccc1OCC(=O)Nc1ccc(C)cc1,2.5µM,u
CCc1ccc(CNc2ncnc3onc(-c4ccc(Cl)cc4)c23)cc1,n,n
COCCn1c(C)cc(C2=NNC(=Nc3ccc(OC)cc3)SC2)c1C,n,n
CC(/C=N/NC(=S)Nc1cccc(S(=O)(=O)N(C)C)c1)c1ccccc1 (configuration not stated),n,n
Cc1ccc(-c2nnn(CC(=O)N(Cc3cccs3)C(C(=O)NC3CCCC3)c3ccco3)n2)o1 (configuration not stated),n,n
CN1CCC[C@@H]1c1cccnc1.O=C(O)c1ccccc1O.O=C([OH2+])c1ccccc1O.O=C([OH2+])c1ccccc1O.O=C([OH2+])c1ccccc1O.[Cu],n,n
CCc1ccc(OCC(=O)NC(=S)Nc2ccc(C)cc2C)c(Br)c1,n,13µM
Nc1ncc(S(=O)(=O)NCc2cccc(Cl)c2)cn1,n,n
N#Cc1c(N)nc(SCC(=O)NC2CCCCC2)c(C#N)c1-c1ccc(Cl)cc1,n,16µM
Cc1ccc(CN2C(=O)N(c3ccc(F)cc3)C(=O)C2CC(=O)Nc2ccc(Cl)cc2)cc1 (configuration not stated),n,n
O=C(Nc1nnc2n1CCS2)c1cc(C(F)(F)F)cc(C(F)(F)F)c1,n,n
COc1ccc(C(=O)Nc2cc(C(C)C)c(O)c(S(=O)(=O)c3ccc(Cl)cc3)c2C)cc1,n,u
O=c1c(O)c(-c2ccccc2)oc2cc(O)cc(O)c12,n,n
Cc1cccc(CCNC(=O)C2CCC(CNS(=O)(=O)c3c(C)cc(C)cc3C)CC2)c1 (configuration not stated),n,n
CCCCc1ccc(/C=C2/C(=O)ON=C2c2ccccc2)s1,n,n
C[N+](C)(C)c1ncnc2c1ncn2[C@@H]1C[C@H](O)[C@@H](CO)O1,n,n
COc1cccc(Cn2cnc3c(NS(=O)(=O)c4cc(Cl)ccc4Cl)c(C)c(C)cc32)c1,n,u
CCc1c(C)sc(NC(=O)CSc2nc3c(c(C(F)(F)F)n2)CCc2ccccc2-3)c1C#N,n,4µM
COc1ccc(CNc2ncncc2-c2ccoc2)c(OC)c1,n,n
CSCCC(NC(=O)c1ccc(Cl)cc1)C(=O)OCC(=O)Nc1cc(Cl)ccc1C (configuration not stated),22µM,u
SMILES,Cruzain inh Det,Cruzain noTriton
COc1ccc(N2CSC3=C(C#N)C(c4ccc(OC)c(OC)c4)CC(=O)N3C2)c(OC)c1 (configuration not stated),n,n
CCOC(=O)C(Sc1ncnc2c1sc1nc(N3CCOCC3)c3c(c12)CCCC3)c1ccccc1 (configuration not stated),n,3.2µM
CCN1C(=O)c2ccccc2Sc2ccc(NC(=O)Nc3ccc(C(C)=O)cc3)cc21,n,n
O=S(=O)(O)n1ccnc1 (tested in a mixture with another compound),n,n
CCOc1ccccc1NC(=O)C(C)N(c1ccccc1)S(C)(=O)=O (configuration not stated),n,n
CCN1CC=C2C(C#N)=C(N)C(C#N)(C#N)[C@H](c3cccc(OC)c3OC)[C@H]2C1,n,n
COC(=O)CCSc1nc2sc3c(c2c(=O)n1Cc1ccccc1)CCC(C(C)(C)C)C3 (configuration not stated),n,n
Cc1cc(C)cc(OCC(=O)NCCc2nc3ccccc3[nH]2)c1,16µM,n
O=C(Cn1ncc2ccsc2c1=O)N1CCN(c2ccc(Cl)cc2)CC1,n,n
COc1ccc(NC(=O)CCC(=O)c2ccc(-c3ccccc3)cc2)cc1,n,25µM
C[C@]12CCC(=O)C=C1CC[C@@H]1C2[C@@H](O)C[C@@]2(C)[C@H]1CC[C@]2(O)C(=O)CO (some centres not stated),n,n
O=C(COC(=O)/C=C/c1nc2ccccc2s1)Nc1cccc(Cl)c1Cl,n,10µM
c1ccc(CNc2oc(-c3ccccc3)nc2-c2cccc3ccccc23)cc1,n,15.8µM
O=C(Nc1ccccc1)/C(=C/c1ccccc1)c1ccccc1,n,12.6µM
Cc1ccccc1N1CC(C(=O)Nc2nnc(SCC(=O)Nc3nccs3)s2)CC1=O (configuration not stated),n,n
NC(=S)N/N=C\c1c2ccccc2cc2ccccc12,0.891µM,1µM
O=C(Nc1ccccc1)c1ccc(OC(=O)c2cc3ccccc3o2)cc1,n,12.6µM
Cc1cc(O)c(C(C[N+](=O)[O-])c2ccc(Cl)cc2)c(=O)o1 (configuration not stated),n,n
CCOc1ccc(CCNC(=O)c2nnc(Cc3cc(OC)c(OC)c(OC)c3)o2)cc1OCC,n,u
O=C(Nc1ccc2oc(-c3cccc4c(Br)cccc34)nc2c1)c1ccc(Br)cc1,n,n
COc1ccc(C(=O)NCCSc2c[nH]c3ccccc23)cc1OC,n,n
COc1ccc(O)c(C(=O)c2cc(C(=O)NCCc3ccccc3)c(=O)n(CCc3ccccc3)c2)c1,n,n
CCCC[C@@H]1C[C@H]1C(NC(=O)c1ccco1)c1ccccc1C(F)(F)F (some centres not stated),n,n
CC(=O)Nc1ccccc1-c1nc2ccccc2n(C(C)C(=O)Nc2cccc(C)c2C)c1=O (configuration not stated),n,n
COc1ccc(C(=O)COC(=O)c2ccc(NC(=O)c3ccccc3)cc2)cc1,n,13µM
SMILES,Cruzain inh Det,Cruzain noTriton
Cc1cc2oc(=O)cc(-c3ccccc3)c2c(C)c1-c1ccc(F)c(Cl)c1,n,5.6µM
COc1cccc(CNC(=O)Cn2c(=O)nc(-c3ccccc3F)c3cc(Cl)ccc32)c1,n,n
CC(NC(=O)c1cc(-c2ccc(Br)cc2)on1)c1ccccc1 (configuration not stated),n,16µM
COc1cc(/C=N/NC(=S)Nc2cccc(C(=O)O)c2)cc(OC)c1OC,n,n
Cc1c(Cc2ccccc2)c(=O)oc2c(CN(C)C)c(O)c(Cl)cc12,20µM,u
COc1ccc(NC(=O)CCCc2nc(-c3ccco3)no2)c(OC)c1,n,n
COc1cc(/C=N\Nc2ccc([N+](=O)[O-])cc2)ccc1OCC(=O)Nc1ccc(C)c(C)c1,n,4µM
COc1ccc(N2CC(NC(=O)c3c(F)cccc3Cl)CC2=O)cc1OC (configuration not stated),n,n
COc1cccc(/C=C(\C#N)c2nc3ccccc3c(=O)[nH]2)c1OC,n,n
